± gives the standard deviation of the averaged measurements. In all, about 25,000 sequences were measured (“ln(normalized median fluorescence intensity)”: median about 10, highest 2% from about 12 on). The full list was thinned out, with the highest values kept by preference.
Tested on: PfAP2-G AP2 domain (GST-tagged)
Assay: gcPBM binding intensity (ln(normalized median fluorescence intensity)); higher = stronger DNA binding
Method in brief: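 Binding intensity is the highest Masliner-normalised natural-log median intensity over replicate spots in either probe orientation. To obtain it, GST-tagged P. falciparum DNA-binding domains made in E. coli were incubated for 1 h on an Agilent 4 × 180k array of primer-extended double-stranded 36-bp intergenic genomic probes plus negative controls. Detection used Alexa488 anti-GST antibody with scanning at 488 nm.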

In order of falling “gcPBM binding intensity (ln)” value:
1. AATATATATTTGTGTACACATTATATATATATATAT [CACACA_site6103]  11.9 ± 1.1
2. TATATATATATGTGTACACAAAAAATATTATATTAT [CACACA_site5505]  11.9 ± 0.93
3. TGTCTGTGCGGGTGTACACATTTCATATTACCCAAT [CACACA_site5593]  11.8 ± 0.98
4. TGTTATATTTGTGCGTGTACACATTTGAAAAAATAT [XGTACX_site3796]  11.8 ± 1.1
5. ACATATAAATTGTGTACACATATATATATATTTTTT [CACACA_site5946]  11.8 ± 1
6. AGAAATTAATCGAGGTGTACGTACATCCAAATATAT [XGTACX_site7650]  11.8 ± 1.2
7. AGTATAAAATAAATGTGTACACAAGAAAATATGTTA [XGTACX_site8381]  11.8 ± 0.93
8. GTGTAGGCAAAAAGTTGTACGCCTAAAATCTATATA [XGTACX_site8912]  11.7 ± 1.1
9. TATTTTAATTTTTGTTGTACGCAAATGTGAGGGCAT [XGTACX_site4663]  11.7 ± 1.2
10. CCCTTTTCTAAATATTGTACGTATAAATTATATTAC [XGTACX_site7676]  11.7 ± 0.88
11. TCTTTAATGATGTGTACACAAGAAAACATTGTTAAG [CACACA_site5299]  11.7 ± 0.89
12. TATATATATATATGGGGTACAAATGGTCAGTATTAT [XGTACX_site1223]  11.7 ± 0.97
13. TTTTTTTTTGGGTGTACACATGAATATATATTTTTT [CACACA_site5254]  11.7 ± 0.95
14. TAATATTTTTTGTGTACACATATATATATATATATA [CACACA_site5504]  11.7 ± 0.88
15. AAGGAAATATAATATACACACATAAGTGTACTTCTA [CACACA_site6079]  11.7 ± 1.1
16. ATATATATATATATGTGTACACAACAAAATAAAAAA [XGTACX_site7378]  11.7 ± 0.79
17. TATATATATATGTGTAGTACAACAAATATGAAAAAT [XGTACX_site4059]  11.7 ± 0.86
18. TATATATATATAATGTGTACACAAATATATATTATA [XGTACX_site8786]  11.7 ± 1.1
19. AAATGTGTTAATGTGCGTACACATATATATAATATT [XGTACX_site2792]  11.7 ± 1.1
20. TTTGACAAATTATTGTGTACACAATATTATTATATA [XGTACX_site8320]  11.7 ± 1
21. AATCAAAAAAAATGTTGTACGCCTAATTATAATTAA [XGTACX_site8906]  11.6 ± 0.8
22. TATATATATATATGTTGTACTTTTAATTTAAATGTA [XGTACX_site4239]  11.6 ± 0.94
23. AATTCATTTTACCCATGTACACAATTATATTTTATA [XGTACX_site4127]  11.6 ± 0.83
24. AACAATGTTTTCTTGTGTACACATCATTAAAGAAAA [XGTACX_site4726]  11.6 ± 0.88
25. TATATTTGTGCGTGTACACATTTGAAAAAATATATA [CACACA_site5079]  11.6 ± 0.88
26. TATACATATAAATTGTGTACACATATATATATATTT [XGTACX_site7875]  11.6 ± 0.92
27. CATAATGTAAATAAGTGTACACATATATAATACATA [XGTACX_site3108]  11.6 ± 0.9
28. AAGGAAATATAATATACACACATAAGTGTACTTATA [CACACA_site4030]  11.6 ± 1.1
29. ATAAAATAAAAGTGTACACAAGAAAATATGTTATGT [CACACA_site6033]  11.6 ± 0.79
30. AAAAATATAATATAATGTACACAAAAAAAAAAAAAT [XGTACX_site4914]  11.6 ± 0.91
31. ATATATATATATATGTGTACACAAAAAATATTATAT [XGTACX_site5741]  11.6 ± 0.83
32. TTAAAAATGTGTGTGCGTACATAATATTTCGAAAAA [XGTACX_site8197]  11.6 ± 1
33. GACAAATTATTGTGTACACAATATTATTATATATAC [CACACA_site6020]  11.6 ± 0.89
34. TTTTTTTTTTTCTTTTGTACGTATAAAATTATATAA [XGTACX_site2453]  11.5 ± 0.66
35. AAAAAAAAAATTGAAAGTACACAAATGGGGTATTAT [XGTACX_site3960]  11.5 ± 0.87
36. GTGTTTTTATTATTTTGTACACATATATTTAATATT [XGTACX_site2109]  11.5 ± 0.87
37. ATATATTTATATTTGTGTACATATTTATTATATTTA [XGTACX_site404]  11.5 ± 0.67
38. AAGAAATAAAAAGAATGTACACAATATGTATTATAA [XGTACX_site4733]  11.5 ± 0.69
39. AAAAATATATTATATGTACACACAAAATTAAGGGAT [CACACA_site8384]  11.5 ± 0.83
40. TTATTTTTTTTTTTTTGTACACAATTTGACACATTA [XGTACX_site7983]  11.5 ± 0.91
41. TAAATAATATAATTATGTACGTATTTCTTTATTTTA [XGTACX_site8410]  11.4 ± 0.83
42. TATATATTTTGTGTCTGTACACATATTATTAATTCC [XGTACX_site7507]  11.4 ± 1
43. TGTTTCTAAAAAAAAGGTACACATATATATAATATA [XGTACX_site3217]  11.4 ± 0.93
44. CATAAAATTGTATTTTGTACACATTTTGTATACATT [XGTACX_site5705]  11.4 ± 0.82
45. ATCATGAAATATATTTGTACACATAATAATATAATA [XGTACX_site8798]  11.4 ± 0.89
46. ACTATTTTAAAAATATGTACATACGTTGTAATTTAA [XGTACX_site7999]  11.4 ± 0.83
47. TACAAATTAATATGTACACACAAATATATATATATA [CACACA_site1977]  11.4 ± 0.87
48. ATATAAATAAATATATGTACACACACAAATATATAC [XGTACX_site3950]  11.4 ± 0.73
49. ATATATGAAAATATATGTACACAACATATAAAATAG [XGTACX_site5132]  11.4 ± 0.83
50. TTTCACACTATTTCATGTACACATAAAATTATATAT [XGTACX_site8692]  11.4 ± 0.94
51. TGTATAGTCTAAAGTTGTACAAAAAAAAAAAAAAAA [XGTACX_site5764]  11.3 ± 1
52. AATTTTTCATCAAGTTGTACAATTATTTGTTTGTTT [XGTACX_site3113]  11.3 ± 0.73
53. TATATTTATAGGTACACACACACATATAAATAAATA [CACACA_site6345]  11.3 ± 0.98
54. TTATTTCTACCTTTTTGTACACATTATTATGAAACC [XGTACX_site5325]  11.3 ± 0.81
55. AGAAATTAATCGAAGTGTACATATAAACATACATAT [XGTACX_site5518]  11.3 ± 0.69
56. ATAAATACACACAAGTGTACATACTTCTATAAATAT [XGTACX_site1845]  11.3 ± 0.96
57. ATACACATATGTTAATGTACACATATATAATATTTA [XGTACX_site163]  11.3 ± 0.78
58. TTTTAATTTTGTTGTTGTACAAATAACATGTGAGGG [XGTACX_site4401]  11.2 ± 0.83
59. TCAAATGTGTAATCTTGTACACATTAAAAGAAAAAA [XGTACX_site8822]  11.2 ± 0.83
60. TTGTGAAATAAAATTTGTACACACATATATATATAT [XGTACX_site1078]  11.2 ± 0.86
61. TTAGGTATATATAAACGTACTCACAATATCATATAA [XGTACX_site8743]  11.1 ± 0.71
62. GAAAATACGTTTAATCGTACATATATATAATATATA [XGTACX_site4243]  11.1 ± 0.88
63. TATGTATAAAAATAATGTACAAAATATATTATATGT [XGTACX_site2794]  10.9 ± 0.4
64. TTTTTTTTGTGTATTTGTACATAATATATATATATA [XGTACX_site7092]  10.9 ± 0.49
65. ATGAATATATATATTTGTACATATGTATATATATAT [XGTACX_site7527]  10.9 ± 0.54
66. AAAAAATATTTTTACAGTACATATATATAAAATGTT [XGTACX_site3215]  10.9 ± 0.58
67. AATGTATAATTATAATGTACAAATAATATATAATAT [XGTACX_site5407]  10.9 ± 0.4
68. GATTATATATGAAAATGTACAAATATATATATATAT [XGTACX_site5963]  10.8 ± 0.28
69. TAAAATTTGTACATAGTGCAATTTTTTTTTTTTTTT  10.7 ± 0.52
70. ATAATATAACACAAATGTACAAAAAATAAATAAATA [XGTACX_site385]  10.7 ± 0.4
71. GGTGCACCCATATACACACACAAATACAATGATAAA [CACACA_site1132]  10.6 ± 0.76
72. CACCCACACCAACACACACACATATATAATATATAT [CACACA_site595]  10.3 ± 0.33
73. TCGATATATAGACACACACACTTTTAATAATTAAAT [CACACA_site7726]  10.2 ± 0.24
74. TAAATTATTTATAAAGCACACAAGAAAAAATAAAAT [CACACA_site2132]  10.2 ± 0.092
75. AAAAAAAAAAAATGAGCACACATAAATAAAAACAAA [CACACA_site8447]  10.2 ± 0.12
76. TTCTTATTTTATATTTCACACATTTTTACTATACTT [CACACA_site5817]  10.08 ± 0.071
77. AATATATAAATTGACACACACATATATACATATATA [CACACA_site1213]  10.1 ± 0.11
78. GTTGGGTAATTCGTAACACACATAAAATATATATAA [CACACA_site3986]  10.13 ± 0.099
79. TTTATTTTTAAAGGCACACACATTTTTATTTTTAAA [CACACA_site2021]  10.1 ± 0.19
80. ATCTAATAAAAATACACACACATATGATTTGTGAAT [CACACA_site1867]  10.1 ± 0.28
81. TGTATTATATATACACAAATATTTATGTGTGTGTTT [XGTACX_negctrl_site475]  10.1 ± 0.11
82. ATAATACAATTTATAACACACACACTATAATACATA [CACACA_site8338]  10.025 ± 0.007
83. CAAAAAGGAATGTATGCACACAATTGATTTTAACTC [CACACA_site1468]  10 ± 0.13
84. TTTTTTTTTTTTTTTACACACACAAAATATTATATG [CACACA_site2471]  9.99 ± 0.38
85. ATACTATAATAATACACACTCATTAGATATATAAAG [CACACA_site7787]  9.99 ± 0.12
86. TTCTTTTTAAATATACTAATTATGTATAAAACAGAA [GTGCAC_negctrl_site131]  9.94 ± 0.23
87. TATTTGTGTATTTTTACACACATTAATATATTTATA [CACACA_site7562]  9.9 ± 0.2
88. AAATTAAATAAATTTACACACTAAAAATTACAGATA [CACACA_site4722]  9.88 ± 0.028
89. GAGAAAAGGAAATTCACACATATAAAGAAAGATCTA [CACACA_site5420]  9.865 ± 0.064
90. ATTTTTTTTTTTATTTTCTTTGAGATTATCTTAATT [CACACA_negctrl_site1209]  9.78 ± 0.14
91. ATATTAGAAATATGAATAGAAAGAATATATAAGTAT [CACACA_negctrl_site682]  9.76 ± 0.37
92. GAATTATAAGAATAAACACACAAGCTTAAAAAAAAA [CACACA_site1204]  9.74 ± 0.18
93. AAATTAATAAATATTTTTATAAATTATAATATTAAT [GTGCAC_negctrl_site533]  9.37 ± 0.16

— the supplement of paper PMC11417369
